The values that follow come from PubChem BioAssay (NCATS).

Test [1] has as its target Lysosomal acid glucosylceramidase (Homo sapiens) (UniProt P04062). In words: Glucocerebrosidase-p2 (AID 348; in the data active = potency below about 10 µM; also: potency is read from the fitted curve at half-maximal effect). The following applies: purified GBA, blue fluorogenic substrate, 40 min. Put shortly: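 Compounds titrated from 0.6 nM upwards against 0.2 nM enzyme in pH 5.9 citric acid/KH2PO4, taurocholate, tween-20; blue fluorogenic substrate 80 uM, 40 min room temperature, stopped and read Ex 365/Em 440 for AC50.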

The target in test [2] is Cytochrome P450 1A2 (Homo sapiens) (UniProt P05177). Description: p450-cyp1a2 (AID 410; calls by dose curve; also: potency is read from the fitted curve at half-maximal effect). Particulars: recombinant CYP1A2, luciferin-ME demethylation, luminescence; series mostly up to 57 µM. Put shortly:
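Luminescent readout of luciferin formed from Luciferin-ME by human CYP1A2; data normalized against complete inhibition by 57 uM furafylline. Enzyme 20nM, substrate 100uM at Km, 100mM KPO4 buffer, 60 min reaction at room temperature.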

Test [3] can be described thus: Stat Signaling Pathway (AID 446; active = well fitted curve in either direction with a large enough effect, not every such curve was filed as active;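 also: ME-180 cervical cancer cells given 40 pM IL-6 alongside compound; SIE-controlled beta-lactamase reporter measured as 460/530 nm FRET emission ratio; % is scaled to controls: 0 for no effect and ±100 for the full control effect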). The following applies: ME-180 SIE beta-lactamase reporter, IL-6 stimulated, 5 h; at 7.69 µM (top of the series) unless noted. Put shortly:
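IL-6/STAT signaling read in ME-180 cells via an SIE beta-lactamase reporter. Stimulus was 40 pM IL-6 (its AC50) for 5 hrs, so both activation and inhibition register.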

The target in test [4] is Glucocorticoid receptor (Homo sapiens) (UniProt P04150). In words: GR-GFP Redistribution (AID 450;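 active = compounds whose dose series gives a full or clear partial fitted curve of increased nuclear translocation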; also: potency is read from the fitted curve at half-maximal effect). Particulars: U2OS GR-GFP nuclear translocation, laser cytometry, 2 h.
Glucocorticoid receptor (Homo sapiens), sequence (P04150 whole entry, looked up): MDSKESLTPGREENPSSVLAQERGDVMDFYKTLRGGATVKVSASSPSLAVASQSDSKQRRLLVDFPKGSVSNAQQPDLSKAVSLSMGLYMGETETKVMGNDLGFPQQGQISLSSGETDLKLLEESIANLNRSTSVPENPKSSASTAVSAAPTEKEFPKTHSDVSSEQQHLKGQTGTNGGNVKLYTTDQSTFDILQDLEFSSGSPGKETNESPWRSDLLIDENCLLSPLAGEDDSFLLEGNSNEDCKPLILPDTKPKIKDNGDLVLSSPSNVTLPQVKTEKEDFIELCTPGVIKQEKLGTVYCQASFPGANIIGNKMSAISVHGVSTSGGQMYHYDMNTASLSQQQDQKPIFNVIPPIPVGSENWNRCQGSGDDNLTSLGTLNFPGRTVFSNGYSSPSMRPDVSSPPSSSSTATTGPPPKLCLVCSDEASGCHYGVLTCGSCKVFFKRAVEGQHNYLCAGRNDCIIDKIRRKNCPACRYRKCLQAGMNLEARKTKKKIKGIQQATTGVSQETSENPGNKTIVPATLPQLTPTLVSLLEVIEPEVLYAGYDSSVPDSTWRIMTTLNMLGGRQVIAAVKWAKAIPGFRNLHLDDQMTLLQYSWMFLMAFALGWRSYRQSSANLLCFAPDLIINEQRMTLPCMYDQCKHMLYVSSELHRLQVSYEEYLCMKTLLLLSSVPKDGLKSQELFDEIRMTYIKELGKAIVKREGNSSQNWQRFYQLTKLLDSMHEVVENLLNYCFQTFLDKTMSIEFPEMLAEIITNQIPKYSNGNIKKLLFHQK
Test [5] shares this target. In words: GR-EFC Redistribution (AID 451; calls by dose curve; also: potency is read from the fitted curve at half-maximal effect). Particulars: CHO-K1 GR-EFC translocation, beta-gal luminescence, 2 h. Put shortly:
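CHO-K1 cells expressing nuclear EA and GR-ED fragments of b-gal; compounds titrated up to 46 uM final, 2 h at 37 C. GR nuclear translocation read as complemented b-gal luminescence after 1 h RT detection.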

For test [6], the target named is Mitogen-activated protein kinase 10 (Mus musculus) (UniProt Q61831). In words: JNK3 AlphaScreen Assay (AID 530; active = well fitted curve in either direction with a large enough effect, not every such curve was filed as active;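 also: kinase came from lysate of stimulated human HepG2 cells; signal reports phosphorylation of biotinylated GST-cJun 1-79 at Ser73 with 10 µM ATP; % is scaled to controls: 0 for no effect and ±100 for the full control effect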). The following applies: JNK3 lysate, c-Jun phosphorylation; series mostly up to 57.1 µM. Put shortly: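 Pre-activated (IL-1β/TNFα) JNK3 in HepG2 lysates phosphorylates biotin-GST-cJun(1-79), 10 uM ATP; anti-phospho-cJun(Ser73) AlphaScreen read at room temperature, pH 7.6 Tris buffer. Compounds pre-incubated 15 min as titrations.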
A general note: Bead proximity is the source of the signal in Alpha formats.

Test [7] has as its target 3',5'-cyclic-AMP phosphodiesterase 4B (Homo sapiens) (UniProt Q07343). In words: qHTS Assay for Inhibitors of PDE-IV (AID 607; active = well fitted activation curve with a large enough effect in the main read-out, with a control signal flat, not every such curve was filed as active; also: % of control where 0% means no effect). Particulars: HEK293 ACTOne CNG channel cells, membrane potential fluorescence; series mostly up to 22.9 µM. Put shortly:
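Live HEK293 cells with a modified cyclic nucleotide-gated (CNG) channel report intracellular cAMP via membrane-potential dye fluorescence (ex 535/em 590 nm). Endogenous PDE-IV was targeted. Compounds were tested at up to 22.9 uM final; RO 20-1724 100 uM served as control.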
For orientation: Quantitative high-throughput screening tests each substance at several concentrations.

In test [8] the target is Cytochrome P450 2D6 (Homo sapiens) (UniProt P10635). Description: qHTS Assay for Inhibitors and Substrates of Cytochrome P450 2D6 (AID 891). Also: potency is read from the fitted curve at half-maximal effect; nearly all actives have a fitted effect of over 60% in size. Particulars: recombinant CYP2D6, luciferin-ME EGE luminescence; series mostly up to 57.1 µM. Put shortly: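 Human CYP2D6 (5 nM) with 30 uM Luciferin-ME EGE (at Km) in 100 mM KPO4, compound preincubated 10 min, then NADPH regeneration system for 60 min at room temperature. Luciferin read by luminescence; normalized to 1.43 uM quinidine.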
Cytochrome P450 2D6 (Homo sapiens), sequence (P10635 whole entry, looked up): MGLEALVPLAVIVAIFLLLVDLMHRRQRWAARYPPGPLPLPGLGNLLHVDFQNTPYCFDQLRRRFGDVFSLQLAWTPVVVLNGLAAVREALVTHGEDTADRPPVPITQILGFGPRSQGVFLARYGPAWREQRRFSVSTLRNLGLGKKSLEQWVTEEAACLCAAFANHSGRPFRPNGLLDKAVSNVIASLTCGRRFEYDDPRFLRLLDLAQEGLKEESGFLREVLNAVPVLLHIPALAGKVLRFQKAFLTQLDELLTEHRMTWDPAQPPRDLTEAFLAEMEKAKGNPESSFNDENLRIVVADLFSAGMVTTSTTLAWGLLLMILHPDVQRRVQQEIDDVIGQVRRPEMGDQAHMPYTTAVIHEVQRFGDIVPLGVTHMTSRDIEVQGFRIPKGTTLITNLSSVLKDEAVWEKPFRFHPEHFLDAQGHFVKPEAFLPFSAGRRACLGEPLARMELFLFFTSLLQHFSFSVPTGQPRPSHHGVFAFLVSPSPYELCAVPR

Test [9] in a line: qHTS Assay for Identification of Small Molecule Agonists for Hypoxia Response Element Signaling Pathway (AID 914; active = well fitted activation curve with a large enough effect in the signal ratio, with a control signal flat, not every such curve was filed as active; the % refers to the signal ratio; also: potency is read from the fitted curve at half-maximal effect; as to activation: % of control where 0% means no effect). The following applies: ME-180 HRE-bla reporter, beta-lactamase ratio, CoCl2, 17 h; activation: stronger effect = higher value. Put shortly:
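Positive modulation of EC50 CoCl2-induced hypoxia response element signaling is measured in ME-180 cells with a beta-lactamase reporter. Compounds are titrated, incubation runs 17 hours, and %Activity derives from the blue/green ratio.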

Test [10] in a line: Confirmation and Secondary Assay for Modulators of Hemoglobin Beta Chain Splicing at IVS2 705 locus (AID 930).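 Also: HeLa cells stably expressing the EGFP-705 splicing reporter; GFP fluorescence per well restored by corrected splicing of the IVS2-705 intron in EGFP; % of control where 0% means no effect.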 The following applies: HeLa EGFP-705 splicing reporter, GFP fluorescence, 48 h; series mostly up to 38.3 µM. Put shortly: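 First, HeLa EGFP-705 cells are seeded at 500/well in Optimem with 2% FCS and left overnight. Next, compound or DMSO is added for 2 days. Finally wells are laser-scanned and total peak GFP intensity scored.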

Test [11] in a line: qHTS Assay for Lipid Storage Modulators (AID 1519; calls by dose curve). Particulars: Drosophila S3 cells, BODIPY lipid droplet/cell ratio, laser cytometry, cells loaded with oleic acid; for activity change, negative = inhibition: at 57.5 µM (top of the series). Put shortly:
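Cells seeded at 5,000 per well were treated with compounds over a concentration series and loaded with oleic acid (400 uM, as added). Lipid droplet fluorescence (488 nm excitation, 500-530 nm channel) was read by laser-scanning cytometry and normalized to 20 uM Triacsin C.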

Test [12] deals with Ubiquitin carboxyl-terminal hydrolase 1 (Homo sapiens) (UniProt O94782). In words: Inhibitors of USP1/UAF1: Pilot qHTS (AID 504865).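 Also: rhodamine fluorescence freed from ubiquitin-rhodamine substrate followed over time; top concentration of the series differs between compounds; % is scaled to controls: 0 for no effect and ±100 for the full control effect; nearly all actives have a fitted effect of over 35% in size.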 The following applies: purified USP1/UAF1, Ub-rhodamine cleavage fluorescence; series mostly up to 54.9 µM. Put shortly: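 Deubiquitinase activity followed as kinetic rhodamine fluorescence release from 150 nM Ub-Rho. 1 nM USP1/UAF1 with compound, after 15 min room-temperature preincubation, in HEPES pH 7.8 buffer containing TCEP, EDTA, BSA and Tween-20.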
Ubiquitin carboxyl-terminal hydrolase 1 (Homo sapiens), sequence (O94782 whole entry, looked up): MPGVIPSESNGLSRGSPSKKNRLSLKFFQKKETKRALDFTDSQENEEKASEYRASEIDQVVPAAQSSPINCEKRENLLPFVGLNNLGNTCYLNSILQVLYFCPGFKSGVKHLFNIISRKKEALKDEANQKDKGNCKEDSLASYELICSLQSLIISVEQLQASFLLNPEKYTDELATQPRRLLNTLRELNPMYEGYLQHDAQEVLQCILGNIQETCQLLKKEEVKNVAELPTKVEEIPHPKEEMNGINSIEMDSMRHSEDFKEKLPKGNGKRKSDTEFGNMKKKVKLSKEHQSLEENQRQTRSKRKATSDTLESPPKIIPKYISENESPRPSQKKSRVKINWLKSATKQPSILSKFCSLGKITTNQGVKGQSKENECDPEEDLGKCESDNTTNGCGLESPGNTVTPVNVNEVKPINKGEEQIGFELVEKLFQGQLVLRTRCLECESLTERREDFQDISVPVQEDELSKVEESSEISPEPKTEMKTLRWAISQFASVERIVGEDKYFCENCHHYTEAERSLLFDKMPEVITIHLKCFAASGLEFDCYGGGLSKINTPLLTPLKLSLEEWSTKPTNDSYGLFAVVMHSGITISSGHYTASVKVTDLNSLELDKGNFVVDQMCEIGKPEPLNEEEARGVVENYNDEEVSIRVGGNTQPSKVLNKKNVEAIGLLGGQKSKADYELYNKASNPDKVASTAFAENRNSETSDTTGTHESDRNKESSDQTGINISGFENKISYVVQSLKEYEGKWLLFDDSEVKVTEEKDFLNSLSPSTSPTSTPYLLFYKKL

The nature of test [13]: Primary qHTS for small molecule stabilizers of the endoplasmic reticulum resident proteome: Secreted ER Calcium Modulated Protein (SERCaMP) assay (AID 1508630). Also: % is scaled to controls: 0 for no effect and ±100 for the full control effect. The following applies: SH-SY5Y GLuc-SERCaMP (Gaussia luciferase released on ER calcium loss) secretion, thapsigargin, luminescence; series mostly up to 38.4 µM. Put shortly:
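GLuc-SERCaMP-expressing SH-SY5Y cells, pretreated 16 h with compound, are challenged with thapsigargin to empty ER calcium stores; after 4 h, coelenterazine is added directly to the medium and luminescence is imaged.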

Test [14] is described as follows: NFAT Signaling Pathway (AID 444; active = well fitted curve in either direction with a large enough effect, not every such curve was filed as active;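 also: carbachol stimulus at about its EC50 of 1 µM final; % is scaled to controls: 0 for no effect and ±100 for the full control effect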). Particulars: Jurkat NFAT-bla M1, carbachol, beta-lactamase ratio, 5 h; at 7.69 µM (top of the series) unless noted. Put shortly:
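Jurkat cells with NFAT-driven β-lactamase reporter and co-expressed M1 receptor, stimulated with carbachol (final 1 uM, ~EC50), compound titration, 5 h at 37 °C. CCF4 loaded 1 h at RT; 460/530 nm ratio gave %activity and AC50.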

Test [15] addresses Cytochrome P450 3A4 (Homo sapiens) (UniProt P08684). Description: qHTS Assay for Activators of Cytochrome P450 3A4 (AID 885). Also: nearly all actives have a fitted effect of over 65% in size. Particulars: recombinant CYP3A4, Luciferin-PPXE luminescence, 60 min; series mostly up to 57.1 µM. Put shortly: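 Quantitative HTS format: compounds preincubated with 20nM human CYP3A4 and Luciferin-PPXE substrate at KM, reaction started by NADPH regeneration, stopped after 60 min, luciferase luminescence read 20 min later.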

Test [16] can be described thus: AP1 Signaling Pathway (AID 357; active = well fitted curve in either direction with a large enough effect, not every such curve was filed as active). The following applies: ME-180 (cervical carcinoma) AP-1-bla reporter, EGF-induced, beta-lactamase ratio, 5 h; at 7.69 µM (top of the series) unless noted. Put shortly: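 Beta-lactamase reporter under AP-1 response element, ME-180 background. Stimulus: EC50 EGF. Compound exposure 5 h, 37 °C. Detection: CCF4, 2.5 h RT, 460/530 nm. Values: AC50 from titration.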

Test [17] concerns the target Cytochrome P450 3A4 (Homo sapiens) (UniProt P08684). Description: qHTS Assay for Inhibitors and Substrates of Cytochrome P450 3A4 (AID 884). Also: potency is read from the fitted curve at half-maximal effect; nearly all actives have a fitted effect of over 50% in size. The following applies: recombinant CYP3A4, Luciferin-PPXE luminescence; series mostly up to 57.1 µM. Put shortly: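 20 nM human CYP3A4 with 25 uM Luciferin-PPXE (at KM) in 200 mM KPO4, preincubated 10 min with compound; NADPH regeneration started a 60 min RT reaction. Luciferin detected by luminescence, normalized to 57 uM ketoconazole as full inhibition.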

Test [18] concerns the target Cytochrome P450 2C19 (Homo sapiens) (UniProt P33261). In words: qHTS Assay for Inhibitors and Substrates of Cytochrome P450 2C19 (AID 899). Also: potency is read from the fitted curve at half-maximal effect; nearly all actives have a fitted effect of over 60% in size. The following applies: recombinant CYP2C19, luciferin-H EGE luminescence; series mostly up to 57.1 µM. Put shortly:
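Signal comes from luciferase acting on luciferin released by CYP2C19-mediated hydroxylation of Luciferin-H EGE, 10uM (KM). Assay mix: 5nM enzyme, 50mM KPO4; 60 min at 37C with NADPH regeneration. Data normalized against 57uM ketoconazole.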

Where [19] appears, read: measured here: cell count channel max response.
[20] abbreviates: measured here: lipid channel max response.

SMILES strings stand for the structures. Records with an inconclusive call do not appear. Activity calls are given as the source filed them. Unless noted, calls follow the shape of the dose curve; as a rule, active = well fitted curve in the direction sought with a large enough effect; inconclusive = small, poorly fitted or top-dose-only effect, or another doubt; inactive = no such curve, though single readings can be large; an effect the other way counts as inactive or inconclusive. A value given as a limit tells only on which side of the number the result lay.

Lysosomal acid glucosylceramidase (Homo sapiens), sequence (P04062 whole entry, looked up): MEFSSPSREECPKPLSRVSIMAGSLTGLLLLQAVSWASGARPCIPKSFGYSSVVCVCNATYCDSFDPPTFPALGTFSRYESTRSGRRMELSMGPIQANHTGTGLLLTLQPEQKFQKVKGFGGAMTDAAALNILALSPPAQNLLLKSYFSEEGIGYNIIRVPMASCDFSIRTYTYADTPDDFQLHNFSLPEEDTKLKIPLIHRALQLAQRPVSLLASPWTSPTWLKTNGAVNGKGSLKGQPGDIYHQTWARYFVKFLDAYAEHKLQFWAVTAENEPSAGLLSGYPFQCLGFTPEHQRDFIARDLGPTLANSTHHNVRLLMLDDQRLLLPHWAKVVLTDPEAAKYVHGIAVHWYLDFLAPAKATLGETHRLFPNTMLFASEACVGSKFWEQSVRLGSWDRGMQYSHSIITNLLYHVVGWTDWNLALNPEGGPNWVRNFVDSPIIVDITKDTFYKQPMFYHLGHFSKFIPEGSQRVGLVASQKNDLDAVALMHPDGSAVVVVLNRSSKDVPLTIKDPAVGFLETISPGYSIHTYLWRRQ
3',5'-cyclic-AMP phosphodiesterase 4B (Homo sapiens), sequence (Q07343 whole entry, looked up): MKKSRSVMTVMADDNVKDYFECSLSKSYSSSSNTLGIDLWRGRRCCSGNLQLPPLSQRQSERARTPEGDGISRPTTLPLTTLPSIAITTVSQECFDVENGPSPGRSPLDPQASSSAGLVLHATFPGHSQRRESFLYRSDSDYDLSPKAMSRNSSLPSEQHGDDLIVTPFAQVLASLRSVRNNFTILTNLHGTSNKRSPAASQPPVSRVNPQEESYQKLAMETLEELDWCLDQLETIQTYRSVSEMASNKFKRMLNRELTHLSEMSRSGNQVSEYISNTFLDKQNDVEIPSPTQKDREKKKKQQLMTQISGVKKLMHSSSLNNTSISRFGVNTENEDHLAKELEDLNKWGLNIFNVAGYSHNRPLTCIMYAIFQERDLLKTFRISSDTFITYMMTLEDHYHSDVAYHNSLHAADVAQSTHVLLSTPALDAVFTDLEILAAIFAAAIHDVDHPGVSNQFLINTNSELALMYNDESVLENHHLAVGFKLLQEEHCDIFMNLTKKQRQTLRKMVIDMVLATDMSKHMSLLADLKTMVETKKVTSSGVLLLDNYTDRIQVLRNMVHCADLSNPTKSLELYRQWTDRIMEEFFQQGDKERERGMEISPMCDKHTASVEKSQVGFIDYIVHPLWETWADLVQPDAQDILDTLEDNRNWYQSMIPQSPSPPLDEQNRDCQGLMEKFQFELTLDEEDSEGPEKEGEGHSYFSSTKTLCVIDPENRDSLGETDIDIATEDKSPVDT
Cytochrome P450 1A2 (Homo sapiens), sequence (P05177 whole entry, looked up): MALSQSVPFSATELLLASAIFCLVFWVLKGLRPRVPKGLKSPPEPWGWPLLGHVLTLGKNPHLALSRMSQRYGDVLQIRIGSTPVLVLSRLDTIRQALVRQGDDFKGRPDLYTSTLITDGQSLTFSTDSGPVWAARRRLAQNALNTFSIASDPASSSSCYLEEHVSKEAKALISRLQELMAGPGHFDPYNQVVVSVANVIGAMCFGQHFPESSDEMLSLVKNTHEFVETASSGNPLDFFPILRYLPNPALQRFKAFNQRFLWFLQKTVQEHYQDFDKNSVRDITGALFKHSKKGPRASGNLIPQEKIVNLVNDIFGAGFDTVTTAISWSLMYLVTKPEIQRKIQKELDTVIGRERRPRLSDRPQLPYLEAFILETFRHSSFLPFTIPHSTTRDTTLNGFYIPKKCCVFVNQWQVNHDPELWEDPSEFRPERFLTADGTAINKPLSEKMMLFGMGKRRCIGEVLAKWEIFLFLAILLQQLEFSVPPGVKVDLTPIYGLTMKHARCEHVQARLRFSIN
Cytochrome P450 3A4 (Homo sapiens), sequence (P08684 whole entry, looked up): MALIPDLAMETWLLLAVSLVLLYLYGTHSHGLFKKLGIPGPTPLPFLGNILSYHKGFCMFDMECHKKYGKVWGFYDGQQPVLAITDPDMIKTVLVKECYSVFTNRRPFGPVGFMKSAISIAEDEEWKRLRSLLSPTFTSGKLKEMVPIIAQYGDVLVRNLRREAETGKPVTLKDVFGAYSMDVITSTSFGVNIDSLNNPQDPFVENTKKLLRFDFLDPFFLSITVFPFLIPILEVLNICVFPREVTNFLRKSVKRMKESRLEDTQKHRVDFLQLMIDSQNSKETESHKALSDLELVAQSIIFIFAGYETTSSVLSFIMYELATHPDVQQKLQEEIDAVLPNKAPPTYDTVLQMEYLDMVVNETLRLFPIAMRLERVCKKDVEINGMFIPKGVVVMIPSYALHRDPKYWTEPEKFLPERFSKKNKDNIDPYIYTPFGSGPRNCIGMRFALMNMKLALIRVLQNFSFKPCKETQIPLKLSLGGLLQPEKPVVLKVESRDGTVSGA
Cytochrome P450 2C19 (Homo sapiens), sequence (P33261 whole entry, looked up): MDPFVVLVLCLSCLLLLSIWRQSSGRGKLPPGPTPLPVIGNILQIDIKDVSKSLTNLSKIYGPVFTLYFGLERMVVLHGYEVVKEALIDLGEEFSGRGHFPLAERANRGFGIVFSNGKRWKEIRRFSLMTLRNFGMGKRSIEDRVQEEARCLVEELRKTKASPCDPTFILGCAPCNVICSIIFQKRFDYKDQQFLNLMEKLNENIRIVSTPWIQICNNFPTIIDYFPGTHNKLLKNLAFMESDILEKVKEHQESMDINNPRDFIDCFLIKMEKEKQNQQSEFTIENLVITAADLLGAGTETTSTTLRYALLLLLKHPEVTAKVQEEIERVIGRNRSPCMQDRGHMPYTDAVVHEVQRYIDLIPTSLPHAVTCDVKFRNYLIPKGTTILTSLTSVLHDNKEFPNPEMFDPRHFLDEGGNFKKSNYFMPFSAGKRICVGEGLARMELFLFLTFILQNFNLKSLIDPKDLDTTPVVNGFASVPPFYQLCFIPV

With `COc1ccccc1-c1nc(NCCNC(C)=O)c2ccccc2n1`, the Potency is > 11.4 µM (inactive) in test [1]; 15.8 µM (active) in test [2]; > 46 µM (inactive) in test [4]; > 46 µM (inactive) in test [5]; 6.31 µM (active) in test [8]. Also, the activity, negative = inhibition in test [3] was 5.28% (inactive). Moreover, the Potency result in test [6], in [7] and in [12] was “inactive” in each case. Besides, in test [9], the activation is -0.258% (inactive). The call in [10] and in test [13] was inactive. The activity change, negative = inhibition in test [11] was 5.2% (inactive). Further, the max response in test [11] (setting [19]) was determined as 8.82%; in test [11] (setting [20]), 14.5%.
Regarding `CCNc1ncc2ncc(=O)n(C)c2n1`, the results for the Potency in test [1], in test [4] and in [5] were > 11.4 µM (inactive), > 9.22 µM (inactive) and > 46 µM (inactive), respectively. For the same compound, the activity change, negative = inhibition in [14] was -4.43% (inactive); in test [11], 5.71% (inactive). For the same compound, the activity, negative = inhibition in test [3] is -6.09% (inactive). For the same compound, the Potency result in [6] and in [7] was “inactive” throughout. Also, the max response in test [11] (setting [19]) is 10.2%; in test [11] (setting [20]), 17.6%. In addition, in [13], the result was inactive.
Turning to `COc1ccc(Oc2ncc3nc(-c4ccc(OC)cc4)c(=O)n(CCC#N)c3n2)cc1`, the Potency in test [1] is > 11.4 µM (inactive); in [4], > 9.22 µM (inactive); in [5], > 46 µM (inactive). For the same compound, the results for the activity change, negative = inhibition in test [14] and in test [11] were 7.68% (inactive) and -1.07% (inactive), respectively. The activity, negative = inhibition in test [3] was 2.86% (inactive). For the same compound, the Potency entry in test [6] and in test [7] was “inactive” in each case. In addition, the max response is 17.2% in [11] (setting [19]) and 21% in test [11] (setting [20]). For the same compound, the outcome in test [13] was inactive.
As for `COc1ccc(-c2nc3cnc(N4CCNCC4)nc3n(CCC#N)c2=O)cc1`, the Potency in test [1] is > 11.4 µM (inactive); in [2], 15.8 µM (active); in test [4], > 9.22 µM (inactive); in test [5], > 46 µM (inactive); in test [9], 3.16 µM (active). For the same compound, the Potency result in test [6], in test [7] and in test [15] was “inactive” throughout. For the same compound, in test [11], the activity change, negative = inhibition was 4.58% (inactive). Also, the max response was 17% in test [11] (setting [19]) and 25% in test [11] (setting [20]). Further, the outcome in [13] was inactive.
For the compound `FC(F)(F)c1ccccc1-c1cncnc1Nc1ccccc1`, the figures for the activity change, negative = inhibition in test [16], in test [14] and in test [11] were -9.67% (inactive), 9.21% (inactive) and 4.42% (inactive), respectively. Also, the Potency in test [2] is 25.1 µM (active); in test [4], > 46 µM (inactive); in test [5] it was > 46 µM (inactive); in [17], 0.501 µM (active); in test [18] it was 7.94 µM (active). Further, the activity, negative = inhibition in [3] was 7.53% (inactive). The Potency result in test [6], in test [15] and in test [12] was “inactive” each time. For the same compound, the outcome in [10] and in test [13] was inactive. Moreover, the max response in [11] (setting [19]) stood at 10.3%; in test [11] (setting [20]), 16.8%.
Take `O=C(c1cnccn1)N1CCC2(CCCN(C(c3ccccc3)c3ccccc3)C2)CC1`: the Potency in test [1] was > 11.4 µM (inactive); in [2], 20 µM (active); in test [5] it was > 46 µM (inactive); in test [17] it was 1.58 µM (active). In addition, the activity, negative = inhibition in [3] is 14% (inactive). Besides, the Potency result in [6] and in test [15] was “inactive” throughout. The activity change, negative = inhibition in [11] was 0.62% (inactive). Moreover, the max response in test [11] (setting [19]) is 6.86%; in test [11] (setting [20]), 7.68%. The result in test [13] was inactive.
For `Cn1cccc1C(=O)N1CCC2(CCCN(C(=O)Nc3ccccc3)C2)CC1`, the Potency in test [1] is > 11.4 µM (inactive); in test [5] it was > 46 µM (inactive). Further, the figures for the activity change, negative = inhibition in test [14] and in test [11] were -22.5% (inactive) and 7.87% (inactive), respectively. Also, the activity, negative = inhibition in test [3] is 4.11% (inactive). For the same compound, the Potency result in [6], in test [7] and in test [15] was “inactive” throughout. Further, the max response came to 14.7% in test [11] (setting [19]) and 28.5% in [11] (setting [20]). In test [13], the outcome was inactive.
